Test results published in PubChem BioAssay (NCATS).
Calls of active or inactive are those of the source. The call rests on the fitted dose curve.

target: Tumor susceptibility gene 101 protein (Homo sapiens) (UniProt Q99816); experiment: qHTS Validation Assay for Iinhibitors of HIV-1 Budding by Blocking the Interaction of PTAP/TSG101 (AID 485342); details: TSG101-PTAP binding, fluorescence polarization, 4-point titration; series mostly up to 115 µM
Description: NIH Molecular Libraries Probe Production Network [MLPCN]
NIH Chemical Genomics Center [NCGC]
PI Name: Dr. Eric Freed, NCI
Stages of the HIV-1 replication cycle, specifically virus assembly and release, provide underexploited targets for the development of novel antiviral inhibitors. The late stages of HIV-1 replication are mediated by the Gag precursor protein, Pr55Gag. Expression of Pr55Gag is both necessary and sufficient for the production of virus-like particles from Gag-expressing cells. The Gag protein hijacks key host proteins involved in endocytic machinery of the host cell to promote endosomal processing and viral budding. The budding process requires a direct interaction between a […] (PTAP) motif in the p6 domain of Gag and the cellular endosomal sorting protein known as Tsg101. In this way, the Gag PTAP motif promotes the host cells to recruit viral particles to the plasma membrane where the new viral particles are released, effectively turning the host cells into viral factories. A fluorescence anisotropy assay has been developed to quantitatively measure the PTAP-Tsg101 interaction which can be used to screen for inhibitors of this interaction.
NCGC Assay Protocol Summary:
Two uL of the Tsg101 binding domain in buffer (10 mM HEPES pH 7.5; 0.15 M NaCl, 0.01% Tween 20; 3 mM EDTA;0.1 mM TCEP) was dispensed into Greiner black MB 1536-well plates (final concentration 10 uM). Then, 23 nL of compounds or DMSO were delivered to each well using a pin tool. Finally, 2 uL of a FITC-labeled peptide containing the PTAP motif (1) in the same buffer was dispensed (50 nM final concentration) and the binding was allowed to proceed for 20 min. at r.t. Fluorescent polarization was determined using FITC excitation and polarized emission filters on a Perkin Elmer Viewlux.
Keywords: Tsg101, PTAP, Gag, HIV, fluorescent polarization, MLSMR, MLPCN, NIH Roadmap, qHTS, NCGC

Sequence of Tumor susceptibility gene 101 protein (Homo sapiens) (Q99816 whole entry, looked up): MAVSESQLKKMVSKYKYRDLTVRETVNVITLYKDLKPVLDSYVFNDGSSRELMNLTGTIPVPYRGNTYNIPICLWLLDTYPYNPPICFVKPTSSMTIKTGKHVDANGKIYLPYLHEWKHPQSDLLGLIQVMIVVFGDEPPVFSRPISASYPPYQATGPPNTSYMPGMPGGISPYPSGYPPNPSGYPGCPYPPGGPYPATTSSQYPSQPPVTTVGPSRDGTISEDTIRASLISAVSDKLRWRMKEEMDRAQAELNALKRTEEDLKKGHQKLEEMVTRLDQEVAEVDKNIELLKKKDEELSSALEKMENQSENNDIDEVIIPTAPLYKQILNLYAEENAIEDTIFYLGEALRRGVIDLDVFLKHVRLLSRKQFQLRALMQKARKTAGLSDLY

| Compound | outcome |
| --- | --- |
| CC(C)N(CCC(=O)c1ccc2ccccc2c1)Cc1ccccc1 | inactive |
| CN(C)c1cc2c(Nc3ccc4c(cnn4Cc4ccccc4)c3)ncnc2cn1 | inactive |
| COc1cccc2c1[C@@H]1CN(CCCCn3c(=O)[nH]c4c(sc5ncc(-c6ccccc6)nc54)c3=O)C[C@@H]1CO2 | inactive |
| O=C1NC(=O)/C(=C/c2ccc3c(c2)OC(F)(F)O3)S1 | inactive |
| C[N+](C)(C)CCO | inactive |
| O=[N+]([O-])c1ccc(-c2nc(-c3ccc(F)cc3)c(-c3ccncc3)[nH]2)cc1 | inactive |
| Nc1ncnc2n[nH]c(Nc3ccc(F)cc3)c12 | inactive |
| Cn1cnc2c(NCc3ccccc3)nc(NCCO)nc21 | inactive |
| O=C1NC(c2cccc([N+](=O)[O-])c2)=CCN1c1ccccc1O | inactive |
| NC(N)=NCCCCN=C(N)N | inactive |
| Brc1ccc([C@H]2CN3CCSC3=N2)cc1 | inactive |
| COc1ccccc1N1CCN(CCN2C(=O)CC3(CCCC3)CC2=O)CC1 | inactive |
| N[C@@H](Cn1ccc(=O)c(O)c1)C(=O)O | inactive |
| Clc1ccc2c(c1)N=C(N1CCNCC1)c1ccccc1N2 | inactive |
| COC(=O)C1=CO[C@@H](O)[C@@H]2C(CO)=CC[C@H]12 | inactive |
| CCN(CC)CCNC(=O)c1ccc(NS(C)(=O)=O)cc1 | inactive |
| Cc1nn(-c2ccccc2)c(C)c1/C=N/N1CCN(Cc2ccccc2)CC1 | inactive |
